# In PubChem BioAssay AID1159580 (chemical genetic matrix, 2015):
# The campaign covered roughly 5,500 compounds. About 2,000 (36%) were called active. About 18% were inconclusive and are not listed. This is one part of the list. Unmarked numbers belong to inactive results. Cut-off read from the data, not from the text of the source: active = normalized growth mostly below about 0.91 (no sharp cut-off); inconclusive = no clear call, values can overlap the other calls; inactive = mostly above about 0.92.
# Assay: chemical genetic growth profiling, strain panel (AID 1159580);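 note: tested at 20 µM; growth read once vehicle control cultures reached saturation at 30 °C; 1 = growth at the plate median or of vehicle wells; lower values mean less growth of the strain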
# Conditions: growth OD
# [1] = S. cerevisiae deletion strains, locus YGR078C, strain PAC10, active compounds read low
# [2] = S. cerevisiae deletion strains, locus YMR263W, strain SAP30, active compounds read low
# [3] = S. cerevisiae deletion strains, locus YMR307W, strain GAS1, active compounds read low
# [4] = S. cerevisiae deletion strains, locus YNL322C, strain KRE1, active compounds read low
# [5] = S. cerevisiae deletion strains, locus YPL241C, strain CIN2, active compounds read low
# [6] = S. cerevisiae deletion strains, locus YDL101C, strain DUN1, active compounds read low
# [7] = S. cerevisiae deletion strains, locus YHR030C, strain SLT2, active compounds read low
smiles,measurement,setting,value
CCCc1c(-c2ccc(O)cc2)nn(-c2ccc(O)cc2)c1-c1ccc(O)cc1,normalized growth,"S. cerevisiae deletion strains, locus YAL040C, strain CLN3, active compounds read low",0.985
same,normalized growth,"S. cerevisiae deletion strains, locus YCL061C, strain MRC1 (second series), active compounds read low",0.999
same,normalized growth,"S. cerevisiae deletion strains, locus YDR363W, strain ESC2, active compounds read low",0.994
same,normalized growth,"S. cerevisiae deletion strains, locus YER002W, strain NOP16, active compounds read low",1
same,normalized growth,[1],1
same,normalized growth,[2],0.995
same,normalized growth,[3],1.01
same,normalized growth,"S. cerevisiae deletion strains, locus YNL175C, strain NOP13, active compounds read low",1.02
same,normalized growth,"S. cerevisiae deletion strains, locus YNL197C, strain WHI3, active compounds read low",1.01
same,normalized growth,"S. cerevisiae deletion strains, locus YNL224C, strain SQS1, active compounds read low",1
same,normalized growth,[4],0.988
same,normalized growth,"S. cerevisiae deletion strains, locus YOR083W, strain WHI5 (second series), active compounds read low",0.948
same,normalized growth,[5],0.991
O=C1CCc2cccc3cccc1c23,normalized growth,"S. cerevisiae deletion strains, locus YAL013W, strain DEP1, active compounds read low",0.963
same,normalized growth,"S. cerevisiae deletion strains, locus YBR229C, strain ROT2, active compounds read low",0.984
same,normalized growth,[6],0.932
same,normalized growth,"S. cerevisiae deletion strains, locus YDR150W, strain NUM1, active compounds read low",0.966
same,normalized growth,"S. cerevisiae deletion strains, locus YEL061C, strain CIN8, active compounds read low",0.954
same,normalized growth,[1],0.962
same,normalized growth,[7],0.769
same,normalized growth,"S. cerevisiae deletion strains, locus YHR087W, strain rtc3, active compounds read low",1.01
same,normalized growth,"S. cerevisiae deletion strains, locus YJL187C, strain SWE1, active compounds read low",0.981
same,normalized growth,"S. cerevisiae deletion strains, locus YJR043C, strain POL32, active compounds read low",0.988
same,normalized growth,"S. cerevisiae deletion strains, locus YJR075W, strain HOC1, active compounds read low",0.997
same,normalized growth,"S. cerevisiae deletion strains, locus YLR039C, strain RIC1, active compounds read low",0.679 (active)
same,normalized growth,"S. cerevisiae deletion strains, locus YLR058C, strain SHM2 (second series), active compounds read low",0.982
same,normalized growth,"S. cerevisiae deletion strains, locus YLR085C, strain ARP6, active compounds read low",0.764 (active)
same,normalized growth,"S. cerevisiae deletion strains, locus YLR262C, strain YPT6, active compounds read low",0.672 (active)
same,normalized growth,"S. cerevisiae deletion strains, locus YML094W, strain GIM5, active compounds read low",0.921
same,normalized growth,"S. cerevisiae deletion strains, locus YMR219W, strain ESC1, active compounds read low",0.988
same,normalized growth,[2],0.969
same,normalized growth,[3],1.03
same,normalized growth,"S. cerevisiae deletion strains, locus YNL153C, strain GIM3, active compounds read low",0.934
same,normalized growth,"S. cerevisiae deletion strains, locus YNL298W, strain CLA4 (second series), active compounds read low",0.906
same,normalized growth,[4],0.957
same,normalized growth,"S. cerevisiae deletion strains, locus YNR030W, strain Alg12, active compounds read low",0.927
same,normalized growth,"S. cerevisiae deletion strains, locus YPL055C, strain LGE1, active compounds read low",1
same,normalized growth,[5],0.933
same,normalized growth,"S. cerevisiae deletion strains, locus YPR135W, strain CTF4, active compounds read low",0.713
same,normalized growth,"S. cerevisiae strains, strain wild type, active compounds read low",0.949
Cc1cccc(N=NC(C(=O)C(F)(F)F)=C(O)c2cccs2)c1,normalized growth,"S. cerevisiae deletion strains, locus YAR019C, strain CDC15, active compounds read low",0.995
same,normalized growth,"S. cerevisiae deletion strains, locus YBL105C, strain PKC1, active compounds read low",0.985
same,normalized growth,"S. cerevisiae deletion strains, locus YBR135W, strain CKS1, active compounds read low",0.987
same,normalized growth,"S. cerevisiae deletion strains, locus YBR136W, strain MEC1, active compounds read low",0.993
same,normalized growth,"S. cerevisiae deletion strains, locus YBR160W, strain CDC28, active compounds read low",0.996
same,normalized growth,"S. cerevisiae deletion strains, locus YDL017W, strain CDC7, active compounds read low",0.986
same,normalized growth,"S. cerevisiae deletion strains, locus YDL028C, strain MPS1, active compounds read low",0.996
same,normalized growth,[6],0.988
same,normalized growth,"S. cerevisiae deletion strains, locus YDL108W, strain KIN28, active compounds read low",0.984
same,normalized growth,"S. cerevisiae deletion strains, locus YDL132W, strain cdc53, active compounds read low",0.978
same,normalized growth,"S. cerevisiae deletion strains, locus YDL214C, strain PRR2, active compounds read low",0.975
same,normalized growth,"S. cerevisiae deletion strains, locus YDR052C, strain DBF4, active compounds read low",0.99
same,normalized growth,"S. cerevisiae deletion strains, locus YDR054C, strain cdc34, active compounds read low",0.976
same,normalized growth,"S. cerevisiae deletion strains, locus YDR226W, strain ADK1, active compounds read low",0.992
same,normalized growth,"S. cerevisiae deletion strains, locus YDR477W, strain SNF1, active compounds read low",0.975
same,normalized growth,"S. cerevisiae deletion strains, locus YER123W, strain YCK3, active compounds read low",0.979
same,normalized growth,"S. cerevisiae deletion strains, locus YER133W, strain GLC7, active compounds read low",0.975
same,normalized growth,"S. cerevisiae deletion strains, locus YFL009W, strain cdc4, active compounds read low",0.988
same,normalized growth,"S. cerevisiae deletion strains, locus YFL029C, strain CAK1, active compounds read low",0.993
same,normalized growth,"S. cerevisiae deletion strains, locus YFR003C, strain YPI1, active compounds read low",0.99
same,normalized growth,"S. cerevisiae deletion strains, locus YFR019W, strain FAB1, active compounds read low",0.992
same,normalized growth,"S. cerevisiae deletion strains, locus YFR028C, strain CDC14, active compounds read low",0.983
same,normalized growth,"S. cerevisiae deletion strains, locus YGR040W, strain KSS1, active compounds read low",0.974
same,normalized growth,"S. cerevisiae deletion strains, locus YGR052W, strain FMP48, active compounds read low",0.927
same,normalized growth,"S. cerevisiae deletion strains, locus YGR092W, strain DBF2, active compounds read low",0.946
same,normalized growth,[7],0.876
same,normalized growth,"S. cerevisiae deletion strains, locus YHR079C, strain IRE1, active compounds read low",0.749
same,normalized growth,"S. cerevisiae deletion strains, locus YHR082C, strain KSP1, active compounds read low",1.07
same,normalized growth,"S. cerevisiae deletion strains, locus YHR205W, strain SCH9, active compounds read low",0.985
same,normalized growth,"S. cerevisiae deletion strains, locus YIL147C, strain SLN1, active compounds read low",0.988
same,normalized growth,"S. cerevisiae deletion strains, locus YJL095W, strain BCK1, active compounds read low",0.787
same,normalized growth,"S. cerevisiae deletion strains, locus YJL128C, strain PBS2, active compounds read low",0.944
same,normalized growth,"S. cerevisiae deletion strains, locus YJL157C, strain FAR1, active compounds read low",0.989
same,normalized growth,"S. cerevisiae deletion strains, locus YJR016C, strain ILV3, active compounds read low",0.984
same,normalized growth,"S. cerevisiae deletion strains, locus YJR066W, strain TOR1 (second series), active compounds read low",0.988
same,normalized growth,"S. cerevisiae deletion strains, locus YJR066W, strain TOR1, active compounds read low",1.07
same,normalized growth,"S. cerevisiae deletion strains, locus YKL048C, strain ELM1, active compounds read low",0.976
same,normalized growth,"S. cerevisiae deletion strains, locus YKL067W, strain YNK1, active compounds read low",0.976
same,normalized growth,"S. cerevisiae deletion strains, locus YKL101W, strain HSL1, active compounds read low",0.951
same,normalized growth,"S. cerevisiae deletion strains, locus YKL193C, strain SDS22, active compounds read low",0.991
same,normalized growth,"S. cerevisiae deletion strains, locus YKL203C, strain TOR2, active compounds read low",1.06
same,normalized growth,"S. cerevisiae deletion strains, locus YLR113W, strain HOG1, active compounds read low",0.713 (active)
same,normalized growth,"S. cerevisiae deletion strains, locus YLR133W, strain CKI1, active compounds read low",0.983
same,normalized growth,"S. cerevisiae deletion strains, locus YLR403W, strain SFP1, active compounds read low",0.979
same,normalized growth,"S. cerevisiae deletion strains, locus YML070W, strain DAK1, active compounds read low",0.973
same,normalized growth,"S. cerevisiae deletion strains, locus YMR001C, strain CDC5, active compounds read low",0.979
same,normalized growth,"S. cerevisiae deletion strains, locus YMR205C, strain PFK2 (second series), active compounds read low",0.984
same,normalized growth,"S. cerevisiae deletion strains, locus YMR277W, strain FCP1, active compounds read low",0.989
same,normalized growth,"S. cerevisiae deletion strains, locus YNL006W, strain LST8, active compounds read low",0.988
same,normalized growth,"S. cerevisiae deletion strains, locus YNL020C, strain ARK1, active compounds read low",0.979
same,normalized growth,"S. cerevisiae deletion strains, locus YNL161W, strain CBK1, active compounds read low",0.99
same,normalized growth,"S. cerevisiae deletion strains, locus YNL183C, strain NPR1, active compounds read low",0.842
same,normalized growth,"S. cerevisiae deletion strains, locus YNL207W, strain RIO2, active compounds read low",0.986
same,normalized growth,"S. cerevisiae deletion strains, locus YNL222W, strain SSU72, active compounds read low",0.987
same,normalized growth,"S. cerevisiae deletion strains, locus YNL307C, strain MCK1 (second series), active compounds read low",0.984
same,normalized growth,"S. cerevisiae deletion strains, locus YOL078W, strain AVO1, active compounds read low",0.988
same,normalized growth,"S. cerevisiae deletion strains, locus YOL136C, strain PFK27, active compounds read low",0.989
same,normalized growth,"S. cerevisiae deletion strains, locus YOR061W, strain CKA2, active compounds read low",0.983
same,normalized growth,"S. cerevisiae deletion strains, locus YOR119C, strain RIO1, active compounds read low",0.999
same,normalized growth,"S. cerevisiae deletion strains, locus YOR231W, strain MKK1, active compounds read low",0.797
same,normalized growth,"S. cerevisiae deletion strains, locus YOR329C, strain SCD5, active compounds read low",0.984
same,normalized growth,"S. cerevisiae deletion strains, locus YPL031C, strain PHO85, active compounds read low",0.953
same,normalized growth,"S. cerevisiae deletion strains, locus YPL153C, strain RAD53, active compounds read low",0.948
same,normalized growth,"S. cerevisiae deletion strains, locus YPL204W, strain HRR25, active compounds read low",0.97
same,normalized growth,"S. cerevisiae deletion strains, locus YPL209C, strain IPL1, active compounds read low",0.99
same,normalized growth,"S. cerevisiae deletion strains, locus YPL256C, strain CLN2, active compounds read low",0.777 (active)
same,normalized growth,"S. cerevisiae deletion strains, locus YPR025C, strain CCL1, active compounds read low",0.985
same,normalized growth,"S. cerevisiae deletion strains, locus YPR106W, strain ISR1, active compounds read low",0.98
same,normalized growth,"S. cerevisiae deletion strains, locus YPR111W, strain DBF20, active compounds read low",0.972
same,normalized growth,"S. cerevisiae deletion strains, strain NNK1, active compounds read low",0.995
same,normalized growth,"S. cerevisiae deletion strains, strain TSCII, active compounds read low",0.988
